This note sets out measurements from PubChem BioAssay (Tox21).

Values without a mark were called inactive. Inconclusive results are not listed. The source made the active and inactive calls. Calls come from the whole dose curve; as a rule, active = well fitted curve in the direction sought with a large enough effect in the repeat runs; inconclusive = weak or mixed curves; inactive = no such curve, though single readings can be large; an effect the other way counts as inactive or inconclusive.

The nature of assay [1]: A CellTox Green Cytotoxicity Assay to monitor cytotoxicity in HEK293 cells - 40 hour (AID 1224871). Note: nearly all actives have a fitted effect of over 45% in size. In a few lines:
(§1)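 Cytotoxicity was tracked continuously in HEK293 cells by a DNA-binding dye excluded from viable cells. Compounds were transferred in DMSO 5 h after seeding; fluorescence was recorded at intervals up to 40 h.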

Assay [2] is described as follows: qHTS RealTime-Glo MT Cell Viability Assay in HEK293 cells - 16 hour (AID 1224872). Note: nearly all actives have a fitted effect of over 50% in size. Note: potency is the fitted concentration of half-maximal effect. Put shortly: (§2)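 Assay medium contained NanoLuc luciferase plus cell-permeant prosubstrate, added with HEK293 cells at 600 cells/well. After 5 h at 37 C/5% CO2 compounds were added; plates stayed at 37 C for 40 h with serial luminescence reads.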
The nature of assay [3]: qHTS RealTime-Glo MT Cell Viability Assay in HepG2 cells - 8 hour (AID 1224873). Note: nearly all actives have a fitted effect of over 55% in size. In a few lines:
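Real-time viability: cells seeded at 600 per well together with NanoLuc and cell-permeant prosubstrate, compounds added after 5 h incubation. Luminescence tracked at 0, 8, 16, 24, 32 and 40 h of exposure.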
On the technique in general: Quantitative high-throughput screening tests each substance at several concentrations.

Assay [4] can be described thus: qHTS RealTime-Glo MT Cell Viability Assay in HEK293 cells - 40 hour (AID 1224874). Note: nearly all actives have a fitted effect of over 50% in size. Note: potency is the fitted concentration of half-maximal effect. The conditions noted are these: RealTime-Glo luminescence; max response: stronger effect = lower value. Put shortly:
(§3)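 Nonlytic bioluminescent viability monitoring. HEK293 at 600 cells/well with reagent; 5 h settle; compound transfer by pintool; plates held at 37 C and read at set time points.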

Assay [5] in a line: A CellTox Green Cytotoxicity Assay to monitor cytotoxicity in HepG2 cells - 16 hour (AID 1224876). Note: nearly all actives have a fitted effect of over 45% in size. Put shortly: (§4)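 Real-time, homogeneous cytotoxicity readout: dead-cell DNA staining by CellTox Green in HepG2 monolayers, fluorescence measured at timed intervals up to 40 h of continuous compound exposure.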
Assay [6] is described as follows: qHTS RealTime-Glo MT Cell Viability Assay in HepG2 cells - 32 hour (AID 1224877). Note: nearly all actives have a fitted effect of over 55% in size. In a few lines:
(§5)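 qHTS, HepG2, 600 cells/well, RealTime-Glo (NanoLuc + prosubstrate) added with cells; 5 h preincubation; DMSO compound addition; 37 C; luminescence at 0/8/16/24/32/40 h.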

Assay [7] can be described thus: A CellTox Green Cytotoxicity Assay to monitor cytotoxicity in HepG2 cells - 24 hour (AID 1224878). Note: nearly all actives have a fitted effect of over 45% in size. In a few lines: as §4
A short description of assay [8]: qHTS RealTime-Glo MT Cell Viability Assay in HEK293 cells - 0 hour (AID 1224880). Note: top concentration of the series differs between compounds; nearly all actives have a fitted effect of over 45% in size. In a few lines:
as §3

Assay [9] in a line: A CellTox Green Cytotoxicity Assay to monitor cytotoxicity in HEK293 cells - 32 hour (AID 1224881). Note: nearly all actives have a fitted effect of over 40% in size. Put shortly:
as §1

Assay [10] in a line: A CellTox Green Cytotoxicity Assay to monitor cytotoxicity in HepG2 cells - 0 hour (AID 1224882). Note: nearly all actives have a fitted effect of over 35% in size. Put shortly: as §4
A short description of assay [11]: A CellTox Green Cytotoxicity Assay to monitor cytotoxicity in HepG2 cells - 32 hour (AID 1224883). Note: nearly all actives have a fitted effect of over 50% in size. Note: potency is the fitted concentration of half-maximal effect. In a few lines: as §4
Assay [12] can be described thus: A CellTox Green Cytotoxicity Assay to monitor cytotoxicity in HEK293 cells - 8 hour (AID 1224884). Note: nearly all actives have a fitted effect of over 35% in size. In a few lines: as §1
The nature of assay [13]: qHTS RealTime-Glo MT Cell Viability Assay in HepG2 cells - 16 hour (AID 1224885). Note: nearly all actives have a fitted effect of over 50% in size. In a few lines: as §5
The nature of assay [14]: qHTS RealTime-Glo MT Cell Viability Assay in HEK293 cells - 24 hour (AID 1224886). Note: nearly all actives have a fitted effect of over 50% in size. Note: potency is the fitted concentration of half-maximal effect. Put shortly:
as §2

Assay [15] in a line: qHTS RealTime-Glo MT Cell Viability Assay in HEK293 cells - 8 hour (AID 1224887). Note: nearly all actives have a fitted effect of over 50% in size. Note: potency is the fitted concentration of half-maximal effect. Put shortly:
as §3

A short description of assay [16]: A CellTox Green Cytotoxicity Assay to monitor cytotoxicity in HEK293 cells - 16 hour (AID 1224888). Note: nearly all actives have a fitted effect of over 35% in size. Put shortly: as §1
A short description of assay [17]: qHTS RealTime-Glo MT Cell Viability Assay in HepG2 cells - 0 hour (AID 1224889). Note: nearly all actives have a fitted effect of over 50% in size. Note: potency is the fitted concentration of half-maximal effect. In a few lines:
as §5

Assay [18] can be described thus: A CellTox Green Cytotoxicity Assay to monitor cytotoxicity in HepG2 cells - 8 hour (AID 1224890). Note: nearly all actives have a fitted effect of over 45% in size. In a few lines:
as §4

Assay [19] is described as follows: A CellTox Green Cytotoxicity Assay to monitor cytotoxicity in HEK293 cells - 24 hour (AID 1224875). Put shortly:
as §1

A short description of assay [20]: A CellTox Green Cytotoxicity Assay to monitor cytotoxicity in HepG2 cells - 40 hour (AID 1224879). Note: nearly all actives have a fitted effect of over 40% in size. Note: potency is the fitted concentration of half-maximal effect. In a few lines: as §4
% is set by controls: 0 for no effect and ±100 for the full control effect.

`NS(=O)(=O)c1cc(-c2nn[nH]n2)c(NCc2cccs2)cc1Cl`: the Potency result in assay [1], in assay [2], in [5], in assay [6], in assay [7] and in assay [9] was “inactive” throughout. The Potency entry in [10], in assay [11], in [12], in assay [14], in [15] and in assay [16] was “inactive” throughout. In addition, the Potency entry in assay [17] and in [18] was “inactive” throughout. In addition, the call in [3], in assay [8] and in [13] was inactive. The max response in assay [4] is -3.29%.
For `N#CSCC(=O)O`, the Potency entry in [1], in [2], in assay [19], in [5], in [7] and in assay [9] was “inactive” each time. For the same compound, the Potency entry in [10], in assay [11], in assay [12], in [14], in [15] and in assay [17] was “inactive” in each case. In assay [18], the Potency entry was “inactive”. For the same compound, the outcome in assay [3], in [8] and in assay [13] was inactive. Besides, in assay [4], the max response was 0.0274%.
Consider `Cc1nc(-c2ccccn2)ncc1C(=O)Nn1cc(C)c2cc(F)ccc21`, for which the Potency entry in assay [1], in assay [19], in [5], in [7], in assay [20] and in [11] was “inactive” throughout. The Potency result in assay [12], in [17] and in [18] was “inactive” throughout. Also, the Potency in assay [2] was 1740 nM (active); in [4], 1380 nM (active); in assay [14], 1550 nM (active); in assay [15], 1950 nM (active). For the same compound, the compound was classed as inactive in [3] and in [13].
In the case of `CC(=O)N(CC(O)CN(C(C)=O)c1c(I)c(C(=O)NCC(O)CO)c(I)c(C(=O)NCC(O)CO)c1I)c1c(I)c(C(=O)NCC(O)CO)c(I)c(C(=O)NCC(O)CO)c1I` (centres undefined), the Potency result in [1], in assay [2], in [5], in assay [6], in assay [7] and in [20] was “inactive” each time. For the same compound, the Potency entry in assay [9], in [11], in [12], in assay [14], in assay [15] and in assay [16] was “inactive” throughout. Moreover, the Potency entry in assay [17] and in [18] was “inactive” in each case. The compound was classed as inactive in assay [3], in [8] and in assay [13]. Also, the max response in assay [4] is 0.602%.
For `CC(=O)N[C@@H](CC(C)C)C(=O)O`, the Potency entry in assay [1], in assay [2], in assay [5], in [6], in [7] and in [9] was “inactive” in each case. Also, the Potency entry in assay [10], in assay [12], in [14], in assay [15], in [16] and in assay [18] was “inactive” each time. Moreover, the result in assay [3], in assay [8] and in assay [13] was inactive. The max response in assay [4] is -2.78%.
As to `CCOC(=O)C(Br)c1ccccc1` (centres undefined), the Potency entry in [1], in assay [2], in assay [19], in [5], in [6] and in [7] was “inactive” each time. Moreover, the Potency entry in assay [9], in assay [12], in [14], in [15], in assay [16] and in assay [18] was “inactive” each time. Moreover, the max response in assay [4] was 15.2%. Further, the compound was called inactive in assay [8] and in assay [13].
Regarding `CCCCC1CCC(=O)O1` (centres undefined), the Potency entry in assay [1], in [2], in assay [19], in assay [5], in assay [7] and in [20] was “inactive” throughout. Also, the Potency entry in assay [10], in assay [12], in assay [14], in assay [15], in assay [16] and in assay [17] was “inactive” in each case. In addition, the Potency result in assay [18] was “inactive”. The max response in assay [4] is -3.25%. Further, the result in [8] and in assay [13] was inactive.
`CC1(C)S[C@@H]2[C@H](NC(=O)C(C(=O)O)c3ccccc3)C(=O)N2[C@H]1C(=O)O` (some centres undefined): the Potency result in assay [1], in assay [2], in assay [19], in assay [5], in assay [6] and in assay [7] was “inactive” in each case. In addition, the Potency result in [20], in [9], in [10], in [11], in [12] and in [14] was “inactive” throughout. The Potency result in assay [15], in assay [17] and in [18] was “inactive” throughout. Besides, the max response in [4] is -0.907%. Further, the compound was called inactive in assay [8] and in [13].
Consider `CCCCNc1cc(C(=O)O)cc(S(N)(=O)=O)c1Oc1ccccc1`, for which the Potency result in assay [1], in assay [2], in [6], in assay [7], in assay [20] and in assay [9] was “inactive” throughout. Also, the Potency result in assay [10], in assay [11], in assay [12], in assay [14], in assay [15] and in assay [16] was “inactive” each time. Moreover, in assay [17], the Potency result is “inactive”. Also, the max response in [4] was 0.323%. Moreover, the compound was classed as inactive in [8] and in assay [13].
For `CC1(C)O[C@@H]2C[C@H]3[C@@H]4CCC5=CC(=O)CC[C@]5(C)[C@@]4(F)[C@@H](O)C[C@]3(C)[C@]2(C(=O)CCl)O1`, the Potency result in [1], in assay [2], in [19], in [5], in assay [6] and in assay [7] was “inactive” in each case. Also, the Potency entry in [20], in [9], in assay [10], in assay [11], in [12] and in assay [15] was “inactive” throughout. For the same compound, the Potency entry in assay [16] and in assay [18] was “inactive” each time. In addition, the compound was called inactive in assay [3] and in [13]. Also, the Potency in assay [17] is 5350 nM (active).
Consider `CCCCc1ccc2nc(NC(=O)OC)[nH]c2c1`, for which the Potency entry in assay [1], in [2], in [19], in assay [5], in assay [6] and in [7] was “inactive” in each case. The Potency result in assay [9], in [10], in [11], in assay [12], in assay [14] and in assay [15] was “inactive” in each case. For the same compound, the Potency entry in [17] and in assay [18] was “inactive” each time. Moreover, the compound was called inactive in assay [3], in assay [8] and in assay [13]. Also, in assay [20], the Potency is 338 nM (active).
With `CCCS(=O)c1ccc2nc(NC(=O)OC)[nH]c2c1` (centres undefined), the Potency entry in [1], in [2], in [5], in assay [6], in assay [7] and in assay [9] was “inactive” in each case. In addition, the Potency result in assay [10], in [12], in assay [14], in assay [15], in [16] and in assay [17] was “inactive” each time. Further, the Potency result in assay [18] is “inactive”. Further, the outcome in assay [3], in assay [8] and in assay [13] was inactive. For the same compound, the Potency in assay [20] is 12000 nM (active); in assay [11], 16900 nM (active).
In the case of `CC(C)NC[C@@H](O)COc1cccc2ccccc12`, the Potency result in [1], in [2], in assay [19], in assay [5], in assay [6] and in assay [7] was “inactive” throughout. Further, the Potency result in [20], in assay [9], in assay [10], in [11], in assay [12] and in [14] was “inactive” throughout. Further, the Potency result in [15], in assay [16], in assay [17] and in assay [18] was “inactive” each time. The max response in [4] is -27.3%. For the same compound, the compound was called inactive in assay [8] and in [13].
Regarding `COc1ccccc1N1CCN(CCCNc2cc(=O)n(C)c(=O)n2C)CC1`, the Potency result in assay [1], in assay [2], in [19], in assay [5], in [6] and in [7] was “inactive” throughout. Besides, the Potency result in assay [20], in assay [9], in [12], in assay [16], in assay [17] and in assay [18] was “inactive” throughout. The max response in assay [4] was -21.2%. In addition, the compound was classed as inactive in [8] and in [13].
With `OCC(CBr)(CBr)CBr`, the Potency result in assay [1], in [2], in assay [19], in assay [5], in assay [6] and in [7] was “inactive” throughout. Besides, the Potency result in [20], in [9], in [10], in assay [12], in assay [14] and in [15] was “inactive” throughout. Besides, the Potency result in [16], in assay [17] and in assay [18] was “inactive” each time. Also, the compound was called inactive in assay [3], in [8] and in assay [13].
